# Test results reported in PubChem BioAssay AID651692 (Broad Institute, 2012).
# Entries with a potency or affinity are not part of this list. Activity calls are given as the source filed them.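 How the source made its calls: active means fitted half-maximal concentration for loss of cell signal no higher than twice the top valid tested concentration; inconclusive means flat curve at 30 to 70% inhibition, or poor fit; inactive means flat within 30%, signal rise, or potency above limit.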
# Assay: MDA-MB-231 cell growth inhibition, dose response, cytotoxicity control for RAD54 inhibitor project, CellTiter-Glo luminescence, cherry-pick (AID 651692);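 further: 0% = median of sample compound wells and -100% = staurosporine control wells; more negative values mean stronger loss of viable cell signal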
# Conditions: MDA-MB-231 viability, 24 h; series mostly up to 26 µM; activity change, negative = growth inhibition: at the top concentration
row,SMILES,"activity change, negative = growth inhibition"
1,O=C(Nc1ccc(Nc2ccncc2)cc1)c1ccc(Nc2ccnc3ccc([N+](=O)[O-])cc23)cc1,2.9% (inactive)
2,CN1CCN(c2nc(-c3cccs3)nc3ccccc23)CC1,1.82% (inactive)
3,Cc1ccc2nc(Cl)c3cc(C(=O)NCCCN4CCCC4)sc3c2c1,-15.8% (inactive)
4,CCN(CC)CCNc1ccc(CO)c2oc3cc(Cl)ccc3c(=O)c12,-9.29% (inactive)
5,Oc1ccc(CCNc2c3ccccc3nc3ccccc23)cc1O,-15% (inactive)
6,c1c[nH]c(CN2CCN(Cc3ncc[nH]3)CC2)n1,2.65% (inactive)
7,CCOC(=O)c1cnc2c(Cl)cccc2c1NCCCN1CCOCC1,8.64% (inactive)
8,CCOC(=O)c1cc(-c2ccncc2)nc2c1c(C)nn2-c1ccccn1,-5.8% (inactive)
9,CCOc1cc2[nH]c(=O)n(Cc3ccc(C(=O)NCCCN4CCC(C)CC4)cc3)c(=O)c2cc1OCC,8.84% (inactive)
10,COc1cccc2sc3cc(NCCCN4CCOCC4)ccc3c(=O)c12,6.52% (inactive)
11,COc1cccc(-c2nc(N3CCN(Cc4ccccc4)CC3)c3ccccc3n2)c1O,9.26% (inactive)
12,CC1CCN(CCCNC(=O)c2cc3c(=O)n(C)c4ccccc4c3n2C)CC1,-4.97% (inactive)
13,CN1CCCC1CCNc1ccc2c(=O)c3ccccc3oc2c1 (stereo not given),6.49% (inactive)
14,COc1ccc(-c2cc(NC=O)c3ncc(-c4cccc(C(=O)NCCN(C)C)c4)n3c2)cc1,-4.06% (inactive)
15,OC1CCCN(Cc2c3ccccc3cc3ccccc23)C1 (stereo not given),7.86% (inactive)
16,CCOC(=O)c1c(NC(C)=O)sc2c(O)c(CN3CCN(CC)CC3)ccc12,4.29% (inactive)
17,CCCCN(CC)CCNC(=S)Nc1ccc2nc(N3CCN(C)CC3)cc(C)c2c1,-2.61% (inactive)
18,Cc1ccc(OCC(=O)Nc2cccc(-c3nnc(-c4ccccc4)o3)c2)c(C)c1,-3.67% (inactive)
19,Oc1cccc(Nc2c3ccccc3nc3ccccc23)c1,-0.751% (inactive)
20,Cc1nc2ccccc2c2oc(C(=O)NCCN3CCN(C)CC3)cc12,5.38% (inactive)

row,SMILES,"activity change, negative = growth inhibition"
1,CCCNc1nc2nc3ccccn3c(=O)c2cc1C(=O)NCCN1CCOCC1,8.92% (inactive)
2,CN(C)CCN(C(=O)CN1C(=O)c2ccccc2C1=O)c1nc2cc3c(cc2s1)OCO3,4.48% (inactive)
3,CN1CCc2[nH]c3ccc(C(=O)NN)cc3c2C1,-1.61% (inactive)
4,CCCCN(CC)CCCNC(=O)c1cc2c(=O)n(C)c3ccccc3c2n1C,-6.97% (inactive)
5,COc1ccc(Nc2c3c(nc4ccc(C)cc24)CCC3)cc1,-6.18% (inactive)
6,CCCN(CCC)CCCNC(=S)Nc1ccc2nc(N3CCN(C)CC3)cc(C)c2c1,0.795% (inactive)
7,CCN(CC)Cc1cc2[nH]c3c4ccc(Cl)cc4ncc3c2cc1OC,2.58% (inactive)
8,CCn1c(=N)c(C(=O)NCCCOC)cc2c(=O)n3cccc(C)c3nc21,5.29% (inactive)
9,CCN(CC)CCNC(=O)c1cc2cc3ccc(OC)cc3nc2o1,4.55% (inactive)
10,Cc1cccn2c(=O)c3cc(C(=O)NC4CCCC4)c(=N)n(CCCN4CCOCC4)c3nc12,-2.59% (inactive)
11,Cc1c(OCC(=O)NC2CC(C)(C)NC(C)(C)C2)ccc2c1oc(=O)c1ccccc12,0.065% (inactive)
12,COCCCNCCC(CCC(C)C)c1ccc2c(c1)OCO2 (stereo not given),0.637% (inactive)
13,CCN(CC)CCNc1ccc(CO)c2oc3ccccc3c(=O)c12,-0.916% (inactive)
14,CCC(=O)N(Cc1cc2cc(OC)ccc2[nH]c1=O)c1cc(C)ccc1C,4.92% (inactive)
15,CCCCN(CC)CCNC(=O)c1cc2c(=O)n(C)c3ccccc3c2n1C,-11.7% (inactive)
16,CN(C)C(CNC(=O)CCCN1C(=O)c2cccc3cccc(c23)C1=O)c1ccccc1 (stereo not given),13.8% (inactive)
17,CCN(CC)CC(O)c1ccc2ccc3ccc(O)cc3c2c1 (stereo not given),-4.8% (inactive)
18,COc1cc(OC)c2nc(C)c3c(c2c1)N(c1ccc(O)cc1)CC3,6.2% (inactive)
19,CCN(CC)CCn1c2ccccc2c2nc3ccc([N+](=O)[O-])cc3cc21,-13.4% (inactive)
20,CCCCN(CC)CCCNC(=O)c1cc2c(-c3ccc(OC)c(OC)c3)nn(C)c2s1,5.82% (inactive)
